We go through four molecules from PubChem BioAssay (EPA / NIEHS).

SMILES strings stand for the structures. Active and inactive are the calls of the source. The calls were made as follows: active = hit-call score of the fitted dose curve at least 0.9, where 1 is the maximum; inactive = score below 0.9.

A short description of one assay: CCTE_Mundy_HCI_Cortical_Synap_Neur_Matur_NeuriteSpotCountPerNeuriteLength: CCTE's Synaptogenesis and Neurite Maturation Assay in rat cortical cells for Neurite Spot Count per Neurite Length, Mundy Lab (AID 2284210). The gist of the method:
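Read-out: synaptophysin puncta counted along MAP2-stained neurites, normalised to neurite length, by automated high-content imaging. Rat cortical cells; AraC DIV 5; chemical dosing DIV 7; termination DIV 12. DMSO baseline.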
Regarding `Oc1ccccc1`, the result was inactive.

Regarding `O=C1O[C@H]([C@@H](O)CO)C(O)=C1O`, the result was inactive.

Consider `CC/C(=C(/CC)c1ccc(O)cc1)c1ccc(O)cc1`, for which the call was inactive.

As for `CN1C(=O)CC[C@H]1c1cccnc1`, the call was inactive.

Another assay in a line: CCTE_Mundy_HCI_Cortical_Synap_Neur_Matur_BPCount: CCTE's Synaptogenesis and Neurite Maturation Assay in rat cortical cells for Branch Point Count, Mundy Lab (AID 2284211). The gist of the method:
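In this multiplexed morphology assay, cortical cells from rat receive chemicals at DIV 7 and are fixed at DIV 12, then immunostained and imaged; branch points are counted, with DMSO as baseline.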
With `Oc1ccccc1`, the molecule was called inactive.

Take `O=C1O[C@H]([C@@H](O)CO)C(O)=C1O`: the outcome was inactive.

For orientation: AC50 means the concentration at which the activity in the assay is half-maximal. On to `CC/C(=C(/CC)c1ccc(O)cc1)c1ccc(O)cc1`, for which the half-maximal activity concentration (AC50) is 8.64 µM (active).

As to `CN1C(=O)CC[C@H]1c1cccnc1`, the molecule was called inactive.

The nature of another assay: CCTE_Mundy_HCI_Cortical_NOG_NeuriteCount: CCTE's Neurite Outgrowth Assay in rat cortical cells for Neurite Count, Mundy Lab (AID 2284212).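 Also: cells fixed about two days after chemical exposure began.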 The method in brief: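 Rat cortical primary cells; compound added 2 h post-plating, 1/10 dilution of working solution. Anti-betaIII-tubulin/AF488 ICC; ArrayScan neurite count vs DMSO.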
`Oc1ccccc1`: the call was inactive.

On to `O=C1O[C@H]([C@@H](O)CO)C(O)=C1O`, for which the molecule was classed as inactive.

`CC/C(=C(/CC)c1ccc(O)cc1)c1ccc(O)cc1`: the AC50 is 22.6 µM (active).

In the case of `CN1C(=O)CC[C@H]1c1cccnc1`, the molecule was called inactive.

The next assay can be described thus: CCTE_Mundy_HCI_Cortical_NOG_NeuriteLength: CCTE's Neurite Outgrowth Assay in rat cortical cells for Neurite Length, Mundy Lab (AID 2284213).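 As to AC50: neurites imaged about 48 to 50 h after chemical exposure began.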 The gist of the method:
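First, rat primary cortical cells were plated and, 2 h later, given test chemical as a 1/10 dilution. Finally, βIII-tubulin immunostaining enabled automated imaging of neurite length.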
For `Oc1ccccc1`, the call was inactive.

Take `O=C1O[C@H]([C@@H](O)CO)C(O)=C1O`: the outcome was inactive.

`CC/C(=C(/CC)c1ccc(O)cc1)c1ccc(O)cc1`: the concentration at half-maximal activity (AC50) is 23.7 µM (active).

Take `CN1C(=O)CC[C@H]1c1cccnc1`: the call was inactive.
